Screens as filed in PubChem.
Only some compounds are listed: those with a hit (about 3.5% of all), similar ones and a draw of the others.
Pf apPOL block = Pf-apPOL DNA polymerase inhibition. Recombinant Pf-apPOL, molecular beacon fluorescence, 1.5 h. inhibition, % at 10 µM. 210,000 tested, 0.25% active. AID 1794808
mHTT-CaM PPI inh = inhibitors of human mutant huntingtin-calmodulin interaction; P42858; AlphaScreen His-mHTT/GST-CaM binding, luminescence; inhibition, % at 15 µM; 190,000 tested, 3.6% active;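 note: 0% = both proteins with DMSO and 100% = one protein alone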
Numbers without * were called inactive; i = inactive; . = not tested or not shown; ! = repeats disagree. Cut-off read from the data, not from the text of the source: active = inhibition above about 50%; inactive = the rest.

SMILES | Pf apPOL block | mHTT-CaM PPI inh
COc1cccc(C(=O)Oc2coc(CSc3nccc(C)n3)cc2=O)c1OC | -6 | 34
O=C(c1cccc(Cl)c1)N1CCC(C(=O)N2CCN(Cc3ccccc3)CC2)CC1 | 0 | 10
COc1ccc(S(=O)(=O)N=C2C=C(Nc3ccc(C)cc3)C(=O)c3ccccc32)cc1 | -3 | 75*
CCn1c2ccccc2c2cc(C(C)=O)ccc21 | -6 | -14
O=C(NCCN1CCCC1)c1ccc2c(c1)NC(=O)C1CCCCN21 (stereo unspecified) | -1 | 2
c1ccc(C2=NN3C(C2)c2ccccc2OC32CCCC2)cc1 (stereo unspecified) | 29 | 51*
Cc1nc(-c2cccc(NC(=O)C(c3ccccc3)n3cccc3)c2)cs1 (stereo unspecified) | 6 | 67*
CC(C)(C)c1ccc(OCC(=O)Nc2ccccc2C(F)(F)F)cc1 | 2 | -91
Cc1ccc(CNS(=O)(=O)c2ccc3[nH]c4c(c3c2)CCCC4)o1 | -4 | 50*
COc1cccc(Oc2coc3cc(O)ccc3c2=O)c1 | -12 | 6
CC(=O)N1N=C(c2c(-c3ccccc3)c3cc(Cl)ccc3[nH]c2=O)CC1c1ccccc1F (stereo unspecified) | -2 | 18
COc1cc2c(cc1OC)C(COc1ccccc1OC)N(C(=O)C(C)C)CC2 (stereo unspecified) | 0 | 9
Cc1[nH]c2ccccc2c1C(Nc1nccs1)c1ccc2c(c1)OCO2 (stereo unspecified) | 7 | 83*
O=C(Nc1ccccn1)c1cc(I)ccc1Cl | -2 | -3
COc1cc2c(cc1OC)CN(Cc1ccc(OCc3ccccc3)c(OC)c1)CC2 | 0 | 100*
COc1cc2c(c([N+](=O)[O-])c1)NC(c1ccc(Br)cc1)C1CC=CC21 (stereo unspecified) | -1 | 24
Cc1cccc(NC(=O)N2CCC3(CC2)Nc2cc(F)ccc2-n2cccc23)c1 | 0 | 55*
CC(=O)N1CCc2sc(C(=O)NCc3cccc(Br)c3)cc2C1 | 0 | 56*
COc1ccc(OC)c(S(=O)(=O)N2CCCC(C)(C(=O)NCc3ccccc3)C2)c1 (stereo unspecified) | -3 | 15
CCOc1ccc2c(c1)-c1c(sn(-c3ccc(C(C)C)cc3)c1=S)C(C)(C)N2 | . | 76*
COc1cc2c(cc1[N+](=O)[O-])OCO2 | . | -5
c1ccc(C2Oc3ccccc3C3CC(c4cccs4)=NN32)cc1 (stereo unspecified) | 5 | 35
O=C(N=S1CCC2(C1)OCCO2)c1cc(C(F)(F)F)cc(C(F)(F)F)c1 (stereo unspecified) | 75* | .
O=C(c1ccccn1)N1CC(c2nc(-c3cccc(Cl)c3)no2)C1 | -8 | -7
CCn1c(N2CCC(C(=O)N3CCN(c4ccccc4F)CC3)CC2)cc(=O)n(C)c1=O | 0 | 62*
SMILES | Pf apPOL block | mHTT-CaM PPI inh
CCCCOc1ccc(C(=O)Oc2cc(C)[nH]c(=O)c2[N+](=O)[O-])cc1 | -6 | 10
CN(C)/C=C1\C(=O)N(c2ccc([N+](=O)[O-])cc2)N=C1c1ccccc1 | 59* | 25
CCCCNC(=O)c1cnn2c(C)c(Cc3ccc(F)cc3)c(C)nc12 | -4 | 48
CSc1cccc(NC(=O)N2CCCC2c2nc(-c3cccc(C)c3)no2)c1 (stereo unspecified) | -6 | -6
CC(=O)N1CCc2cc(Br)cc(S(=O)(=O)NCCc3cccc(C)c3)c21 | -7 | 55*
O=C(NCc1n[nH]c(=O)c2ccccc12)c1cc(-c2ccco2)[nH]n1 | 78* | 31
O=C(Nc1nc2c(s1)CCCC2)C(c1ccccc1)n1cccc1 (stereo unspecified) | 19 | 95*
O=[N+]([O-])c1cccc(C(Nc2ccccn2)c2ccc3cccnc3c2O)c1 (stereo unspecified) | -3 | 100*
CCCCNC(=O)OCCCN1CCC2(CCC(c3ccccc3)CC2)C1=O (stereo unspecified) | -6 | 10
COc1ccc(N2C(=O)CSC2c2cccc(C(F)(F)F)c2)cc1 (stereo unspecified) | -11 | 14
N/C(=N\OC(=O)Oc1ccccc1)c1ccncc1 | -9 | i
Oc1ccc(Cl)cc1Sc1cc(Cl)ccc1O | . | 98*
Cc1nccnc1-c1ccn[nH]1 | 0 | .
Cc1nc(C(=O)Nc2ccccc2)c(C)n1C1CCN(S(C)(=O)=O)CC1 | -1 | 2
CCCCCC1CC(CSc2ncn[nH]2)OC1=O (stereo unspecified) | -3 | -5
CCOc1ccc(C(=O)Nc2ccc(N3CCN(C(=O)c4ccccc4)CC3)cc2)cc1Cl | 8 | 1
N#CC1=C(N)Oc2c(C=Nc3ccccc3)ccc(O)c2C1c1cccc([N+](=O)[O-])c1 (stereo unspecified) | -4 | 100*
CC1=C(C(=O)Nc2ccc(Cl)cc2)C(c2c(F)cccc2Br)n2ncnc2N1 (stereo unspecified) | 6 | 5
O=C(c1ccccn1)N1CCc2[nH]nc(-c3ccccc3)c2C1 | -10 | -4
NC(=O)c1cccc(N=c2oc3ccccc3cc2C(N)=O)c1 | 4 | 13
CC(C)OC(=O)C1C2C=CC3(CN(c4ccccc4Br)C(=O)C13)O2 (stereo unspecified) | -1 | -21
CCN1c2cc(C)ccc2-n2cccc2C12CCN(C(=O)NCc1ccccc1)CC2 | -1 | 81*
O=C(CSc1nnc(CCn2ccc(=O)[nH]c2=O)o1)NCc1ccco1 | 3 | -10
COc1ccc(NC(=O)c2cc3cccc(OC)c3oc2=O)c(OC)c1 | 100* | 2
O=C(c1ccc(OCC2CCN(C(=O)c3ccncc3)CC2)cc1)N1CCOCC1 | 1 | -4
SMILES | Pf apPOL block | mHTT-CaM PPI inh
O=c1c2c3c(sc2ncn1-c1ccc(I)cc1)CCCC3 | -4 | 2
Cc1ccccc1OCCOCCN1CCCC1 | 4 | 7
CC(=O)N1CCN(Cc2ccc(Cl)c(Cl)c2)CC1 | -4 | -2
COc1ccc(CN2CCc3cc(OC)c(OC)cc3C2)cc1OC | 7 | -2
COc1cc(/C=C2\C(=O)NC(=O)N(c3ccc(C)cc3)C2=O)cc([N+](=O)[O-])c1O | 5 | 3
COc1ccc2[nH]cc(CCNC(=O)c3ccc(Cl)cc3)c2c1 | 2 | 14
COc1c(C)cnc(Cn2nc3c(-c4nc(C)no4)cccn3c2=O)c1C | -4 | -8
O=C(NC1CCCC1)C1CCCN(c2nc3ccsc3c(=O)n2Cc2ccccc2)C1 (stereo unspecified) | -3 | 5
CC1=Cn2c(=O)c3ccccc3c(=O)n2C1 | -2 | .
CCCn1cnc2c1c(=O)n(CC(C)C)c(=O)n2-c1ccccc1C | -1 | -3
O=C1CC(c2cccc(F)c2)c2c(n[nH]c2-c2ccc(Cl)cc2)N1 (stereo unspecified) | -2 | 7
Cc1ccc(N2CC(C(=O)Nc3nc4ccccc4s3)CC2=O)cc1Cl (stereo unspecified) | -1 | 55*
O=C(CN(c1cc(Cl)cc(Cl)c1)S(=O)(=O)c1ccccc1)NC1CC1 | -7 | -1
CC1Cc2ccccc2N1C(=O)c1ccc(N2CCCCC2)c([N+](=O)[O-])c1 (stereo unspecified) | 1 | 63*
COc1ccc(CNC(=O)c2nnn(-c3cccc(C(F)(F)F)c3)c2N)cc1 | -4 | -3
CC(C)c1c(C(=O)N2CCN(C)CC2)c(C2CC2)nn1-c1ccccc1 | -1 | 5
